Test results published in PubChem BioAssay AID651610 (Broad Institute, 2012).
The campaign covered roughly 360,000 compounds. About 3,900 (1.1%) were called active. The full list was thinned out, with actives kept by preference. A number with no mark means an inactive call.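 Rule for the calls: active = mean replicate inhibition score of at least 50 and every replicate individually at or above 50; inconclusive = only one of the two criteria met; inactive = mean below 50 and not all replicates reaching 50.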

Assay: inhibitors of HIV-1 Env-driven cell-cell fusion, primary screen, HeLa-JRFL effector, CEM21 target cells, luciferase (AID 651610);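 note: 0% = plate neutral controls and 100% = maraviroc near 300 nM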
Conditions: hits give high values; at 16.7 µM unless noted

Row | SMILES | inhibition
1 | C[C@@H]1CN([C@@H](C)CO)C(=O)Cc2cc(NS(=O)(=O)c3cccs3)ccc2O[C@@H]1CN(C)C(=O)Nc1ccc(C(F)(F)F)cc1 | 0.927%
2 | COc1ccc(Cl)cc1NC(=O)CN(C)C(=O)c1cc2ccccc2cc1OC | 26.5% [at 12.3 µM]
3 | CCSc1nc(-c2ccc(OC)cc2)cc(-c2ccc(OC)cc2)c1C#N | 66% [at 12.3 µM] (active)
4 | CCCCC[C@@H]1C=C(C(=O)OCC)[C@H](c2ccccc2)N1S(=O)(=O)c1ccc(C)cc1 | -5.02% [at 12.3 µM]
5 | CCC(C)c1ccccc1N1CC(C(=O)N2CCN(S(=O)(=O)c3ccc(F)cc3)CC2)CC1=O (configuration not stated) | 18.5% [at 12.3 µM]
6 | CN(C)[C@@H]1C(=O)C(C(N)=O)=C(O)[C@@]2(O)C(=O)C3=C(O)c4c(O)ccc(Cl)c4[C@@H](O)[C@H]3C[C@@H]12 | 71.9% [at 12.3 µM] (active)
7 | Cc1noc(C)c1S(=O)(=O)N(C)C[C@@H]1OCc2ccccc2-c2ccccc2C(=O)N([C@@H](C)CO)C[C@H]1C | 28.5%
8 | CO[C@@H]1CN(C)C(=O)c2cc(NC(C)=O)ccc2OC[C@@H](C)N(C(=O)NC2CCCCC2)C[C@H]1C | 27.6%
9 | Cc1cccc(N2C(=O)N3[C@H](c4ccc(F)cc4)[C@@H]4C(=O)N(C5CCCCC5)C(=O)[C@@H]4[C@]3(Cc3ccccc3)C2=O)c1 | 55.1% [at 12.3 µM] (active)
10 | O=C(Nc1ccc(C(F)(F)F)cc1)N[C@@H]1CC[C@@H](CCNC(=O)c2ccccc2F)O[C@H]1CO | -1.09%
11 | CCCNC(=O)N1[C@@H](C#N)[C@H](c2ccc(-c3ccc(C(=O)N(C)C)cc3)cc2)[C@@H]1CO | 26%
12 | CCCN(C)C[C@H]1Oc2ncc(C#CC3CCCCC3)cc2C(=O)N([C@H](C)CO)C[C@@H]1C | 18.3%
13 | Cc1noc(C)c1NC(=O)Nc1ccc2c(c1)C(=O)N([C@H](C)CO)C[C@@H](C)[C@H](CN(C)S(=O)(=O)c1ccc(Cl)cc1)OCCCC[C@H](C)O2 | -20.3%
14 | COC(=O)C1=C(C(=O)OC)C2C=C(C(C)C)C1C(=O)C2(C)O (configuration not stated) | -16.5% [at 12.3 µM]
15 | COc1ccc(NC(=O)N(C)C[C@@H]2OCCCC[C@@H](C)Oc3ccc(N(C)C)cc3C(=O)N([C@H](C)CO)C[C@@H]2C)cc1 | 7.61%
16 | CNC[C@@H]1Oc2c(NC(=O)C3CCOCC3)cccc2C(=O)N([C@@H](C)CO)C[C@H]1C | -14.2%
17 | Cc1ccc(O)c(-c2cc(C(=O)NCc3ccccc3)[nH]n2)c1 | -126% [at 12.3 µM]
18 | C[C@@H]1CN([C@@H](C)CO)C(=O)c2cc(NC(=O)Cc3ccccc3)ccc2O[C@@H](C)CCCCO[C@@H]1CN(C)C(=O)Nc1ccccc1 | 34.3%
19 | COc1ccc(CCNc2ncnc3nc[nH]c23)cc1OC | 18% [at 12.3 µM]
20 | Cn1c(Nc2cccc(Cl)c2)nc2ccccc21 | -29.5% [at 12.3 µM]
21 | COc1ccc(Nc2nc(NCc3ccco3)nc(N/N=C/c3ccccc3Cl)n2)cc1 | -11.9% [at 12.3 µM]

Row | SMILES | inhibition
22 | COc1cccc(/C=N/Nc2ncc(C(F)(F)F)cc2Cl)c1O | 74.7% [at 12.3 µM] (active)
23 | COc1ccc(CN(C)C[C@H]2Oc3c(NS(=O)(=O)c4ccccc4)cccc3C(=O)N([C@@H](C)CO)C[C@H]2C)cc1 | 12%
24 | COc1ccc(S(=O)(=O)N2CCOCC2)cc1NC(=O)COc1ccccc1 | -4.29% [at 12.3 µM]
25 | O=C(C[C@H]1C[C@H]2c3cc(NS(=O)(=O)c4ccc(F)cc4)ccc3O[C@H]2[C@H](CO)O1)NCc1cc(F)ccc1F | -74.8% [at 12.3 µM]
26 | COc1ccc(Oc2cn[nH]c2-c2ccc(OC)cc2O)cc1 | 4.87% [at 12.3 µM]
27 | COc1ccc(S(=O)(=O)N(C)C[C@@H]2Oc3ccc(NC(=O)Nc4c(C)noc4C)cc3C(=O)N([C@H](C)CO)C[C@@H]2C)cc1 | -131% [at 12.3 µM]
28 | CCCNC(=O)N(C)C[C@H]1Oc2ncc(C#Cc3ccncc3)cc2C(=O)N([C@@H](C)CO)C[C@@H]1C | 0.597%
29 | CCOc1cc(/C=N/NC(=O)OC)ccc1OCCSc1ccc(Cl)cc1 | 4.12% [at 12.3 µM]
30 | COCC(=O)Nc1ccc2c(c1)C(=O)N(C)[C@H]1CC[C@H](CC(=O)Nc3ccccc3)O[C@H]1CO2 | 12.1%
31 | CCCC(=O)Nc1ccc2c(c1)OC[C@@H](C)N(CC1CCOCC1)C[C@H](C)[C@H](OC)CN(C)C2=O | -7.57%
32 | C[C@H](CO)N1C[C@H](C)[C@H](CN(C)C(=O)c2ccccc2)OCCCC[C@H](C)Oc2ccc(NS(C)(=O)=O)cc2C1=O | -12.1%
33 | O=C(NC(c1ccc(Cl)cc1)c1cnccn1)C1CCN(Cc2ccc(Cl)cc2)CC1 (configuration not stated) | 16.4% [at 12.3 µM]
34 | CNC[C@H]1Oc2c(NC(=O)C3CC3)cccc2C(=O)N([C@@H](C)CO)C[C@@H]1C | -1.43%
35 | COc1ccc2c3c(n(C)c2c1)[C@@H](CO)N(C(=O)Nc1cccc(F)c1)CC31CCN(Cc2nccs2)CC1 | 23.1%
36 | Cc1noc(C)c1NC(=O)N[C@@H]1C=C[C@H](CC(=O)N2CCCCC2)O[C@H]1CO | 7.13%
37 | CN(C)C(=O)C[C@H]1C=C[C@@H](NC(=O)C2CCC2)[C@@H](CO)O1 | 24.4%
38 | OCCN1CCN(C(=S)c2ccc(-c3ccccc3)cc2)CC1 | 71.3% [at 12.3 µM] (active)
39 | C[C@H]1CN([C@@H](C)CO)S(=O)(=O)c2ccc(C#CC3CCCC3)cc2O[C@@H]1CN(C)C(=O)c1cccc(F)c1 | 33.9%
40 | C[C@H]1CN([C@@H](C)CO)C(=O)c2cccc(NS(=O)(=O)c3ccc(Cl)cc3)c2O[C@H]1CN(C)S(=O)(=O)c1ccc(Cl)cc1 | -26.5%
41 | CO[C@@H]1CN(C)C(=O)c2cc(NC(C)=O)ccc2OC[C@H](C)N(C(=O)CC2CC2)C[C@@H]1C | -18.3%
42 | CC1=C(C(=O)N(C(C)C)C(C)C)CC(CC(=O)NCC2CCCCC2)C(=O)N1Cc1ccccc1 (configuration not stated) | 61.4% [at 12.3 µM] (active)

Row | SMILES | inhibition
43 | CC1CCN(C(=O)c2ccc3c(c2)NC(=O)CN3)CC1 | 1.27% [at 12.3 µM]
44 | CCCCCCCCn1c2c(c(=N)c3c1CCC3)CCCC2 | 64.5% [at 12.3 µM] (active)
45 | COc1ccc(-c2cn[nH]c2-c2ccc(OC)cc2)cc1 | 60.2% [at 12.3 µM] (active)
46 | CCOC(=O)C1=C(CCc2ccccc2)NC(=O)NC1c1ccc2ccccc2c1 (configuration not stated) | 6.29% [at 12.3 µM]
47 | Cc1ccc(-c2cn3cc(C)ccc3n2)cc1 | 60.5% [at 12.3 µM] (active)
48 | COCCCNC(=O)c1ccc(-c2c(C)noc2C)c2ccoc12 | -11% [at 12.3 µM]
49 | COc1ccc([N+](=O)[O-])cc1N(CC(O)CN(CC(C)C)CC(C)C)S(=O)(=O)c1ccc(C)cc1 (configuration not stated) | -12.9% [at 12.3 µM]
50 | C[C@@H]1CN([C@H](C)CO)C(=O)c2cc(NS(=O)(=O)c3cn(C)cn3)ccc2O[C@@H](C)CCCCO[C@H]1CN(C)C | 1.08%
51 | CO[C@H]1CN(C)C(=O)c2ccc(NC(=O)C3CC3)cc2OC[C@@H](C)N(C(=O)c2ccccn2)C[C@@H]1C | 3.53%
52 | C[C@H](CO)N1C[C@H](C)[C@@H](CN(C)S(=O)(=O)c2ccccc2)Oc2c(NC(=O)c3ccc(-c4nccs4)cc3)cccc2C1=O | -55.7%
53 | CCOc1ccc(N2C(=O)CC(N(CCc3ccc(OC)c(OC)c3)C(=S)Nc3ccccc3)C2=O)cc1 (configuration not stated) | 58.4% [at 12.3 µM] (active)
54 | COc1ccc(C(CCNCc2ccccc2F)c2ccc(F)cc2)cc1 (configuration not stated) | -1.51% [at 12.3 µM]
55 | CNc1nc(Nc2ccc(C)c(Cl)c2)nc(N)c1[N+](=O)[O-] | 17.7% [at 12.3 µM]
56 | O=S1(=O)c2c(cccc2N2CCCC2)O[C@H](COCc2ccccc2)CN1C1CC1 | -8.42% [at 12.3 µM]
57 | COCc1cn(CC[C@@H]2CC[C@@H](NC(=O)Cc3cccnc3)[C@@H](CO)O2)nn1 | 7.99%
58 | O=C(Cc1ccccn1)NCC[C@H]1CC[C@@H](NS(=O)(=O)c2ccc(F)cc2)[C@H](CO)O1 | -7.4%
59 | COc1cccc2c1C(=O)c1c(O)c3c(c(O)c1C2=O)CC(O)(C(C)=NNC(=O)c1ccc(Cl)c(Cl)c1)CC3OC1CC(N)C(O)C(C)O1 (configuration not stated) | 86% [at 12.3 µM] (active)
60 | C#Cc1cc(N2CCN(C(=O)c3ccoc3)CC2)n2nc(-c3cccc(Cl)c3)cc2n1 | 2.89% [at 12.3 µM]
61 | C[C@@H]1CCCCO[C@@H](CN(C)Cc2ccc(C(F)(F)F)cc2)[C@H](C)CN([C@H](C)CO)C(=O)c2cc(NS(=O)(=O)c3ccc(F)cc3)ccc2O1 | 32.9%
62 | Cn1c(C(=O)N2CCC(C(N)=O)CC2)cc2c(=O)n(C)c3ccccc3c21 | 0.068% [at 12.3 µM]
